PubChem BioAssay AID651599 (National Center for Advancing Translational Sciences (NCATS), 2012)
Results filed as inconclusive are left out. A call without a number means that no potency is given here. Active and inactive are the calls of the source. Calls come from the whole dose curve; as a rule, active = well fitted inhibition curve with a large enough effect; inconclusive = small, poorly fitted or top-dose-only effect; inactive = no such curve, though single readings can be large or run the other way.

target: Tumor susceptibility gene 101 protein (Homo sapiens) (UniProt Q99816); assay: qHTS Assay for Iinhibitors of HIV-1 Budding by Blocking the Interaction of PTAP/TSG101: Hit Validation in TR assay; conditions: Tsg101 binding domain + Texas Red-labeled PTAP peptide, fluorescence polarization, 20 min; series mostly up to 57.5 µM
Method in brief: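 Texas Red-PTAP peptide (50 nM) binding to Tsg101 binding domain (10 uM), both final, in pH 7.5 HEPES buffer, read as polarization after 20 min at room temperature; compounds pinned before peptide addition.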
Potency is the fitted concentration of half-maximal effect.

Tumor susceptibility gene 101 protein (Homo sapiens), sequence (Q99816 whole entry, looked up, the tested form may be a part): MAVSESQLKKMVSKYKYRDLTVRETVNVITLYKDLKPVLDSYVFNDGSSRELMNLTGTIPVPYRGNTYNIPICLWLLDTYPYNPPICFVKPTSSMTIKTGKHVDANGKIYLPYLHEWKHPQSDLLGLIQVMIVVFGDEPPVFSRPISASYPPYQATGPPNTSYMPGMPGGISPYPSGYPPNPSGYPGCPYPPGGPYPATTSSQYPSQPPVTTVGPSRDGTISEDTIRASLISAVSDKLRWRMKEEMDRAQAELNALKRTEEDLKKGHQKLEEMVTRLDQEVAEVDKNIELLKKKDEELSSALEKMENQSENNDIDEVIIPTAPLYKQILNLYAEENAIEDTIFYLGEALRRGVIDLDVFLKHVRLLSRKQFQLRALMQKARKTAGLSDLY

Row | Structure (SMILES) | Potency
1 | O=c1oc2c(CN3CCCCC3)c(O)ccc2cc1-c1nc2ccccc2[nH]1 | inactive
2 | CC1=Nc2ccccc2/C1=C\c1nc(-c2ccc(F)cc2)oc1O | inactive
3 | N#Cc1cccc(NC(=O)CSc2ccc3c4c(cccc24)C(=O)c2ccccc2-3)c1 | inactive
4 | O=C(N/N=C/c1ccccc1Cl)c1[nH]c2ccc(Br)cc2c1-c1ccccc1 | inactive
5 | COCCN(CCOC)Cc1c(O)ccc2c1O/C(=C\c1ccco1)C2=O | inactive
6 | Brc1ccc(C2=CC(c3cccs3)n3ncnc3N2)cc1 (centres undefined) | inactive
7 | Cc1ccccc1N1C(=O)c2cccc3c(N(C)CCO)ccc(c23)C1=O | 32.6 µM (active)
8 | CNc1ccc2c3c(cccc13)C(=O)N(C)C2=O | inactive
9 | Cc1ccc(NC(=O)/C(C#N)=C(\N)C(Cl)(Cl)Cl)nc1 | inactive
10 | O=C1Nc2ccc(Cl)cc2C12Nc1ccccc1-c1nnc(SCc3ccccc3F)nc1O2 (centres undefined) | inactive
11 | O=C1NC(c2ccco2)Nc2sc3c(c21)CCN(Cc1ccccc1)C3 (centres undefined) | inactive
12 | CN(C)c1ccc(/C=C2\SC(=O)N(CC(O)Cn3c4ccccc4c4ccccc43)C2=O)cc1 (centres undefined) | inactive
13 | CN(N=Nc1ccc([N+](=O)[O-])cc1)c1ccccc1 | inactive
14 | C=CCn1c(=O)/c(=C/c2ccc(C)o2)s/c1=C(/C#N)C(=O)c1ccccc1 | inactive
15 | COc1ccc(OC)c2c1C(=O)c1ccccc1C2=O | inactive
16 | CCOc1ccc(NC(=O)N(C2CCCCC2)C(C)c2ccncc2)cc1 (centres undefined) | inactive
17 | Cc1ccc(C(=O)Nc2ccc(C(=O)O)cc2)cc1S(=O)(=O)NCc1ccccc1 | inactive
18 | COc1ccc(-c2cc(C(=O)N3CC(C)CC(C)C3)c3ccccc3n2)cc1OC (centres undefined) | inactive
19 | CC1CCN(Cc2c(O)ccc3c2O/C(=C\c2ccco2)C3=O)CC1 | inactive
20 | COc1ccc(-n2nc(C(=O)Nc3ccc(OC)c(OC)c3)c3c4ccccc4n(C)c3c2=O)cc1 | inactive

Row | Structure (SMILES) | Potency
21 | CCCN1C(=O)/C(=C/C=C2\N(CC)c3ccccc3C2(C)C)SC1=S | inactive
22 | Cc1c2ccccc2nc2c(F)c(N(C)C)c(F)c(F)c12 | inactive
23 | COc1ccc(OC)c(/C=C(\C#N)c2nc3ccccc3c(=O)[nH]2)c1 | inactive
24 | Cn1cccc1/C=C1\SC(=S)N(NC(=O)c2ccccc2Cl)C1=O | inactive
25 | CCN(CC)c1ccc2cc(NC(=O)CCC(=O)O)c(=O)oc2c1 | inactive
26 | N=C1CCC(=N)c2c1c(O)c1ccccc1c2O | inactive
27 | C/C(=N/NC(=O)c1ccncc1)c1cc2ccc(O)cc2oc1=O | inactive
28 | C(=N\NC1=Nc2cccc3cccc1c23)/c1ccccc1 | inactive
29 | Cc1cccc(N=Nc2c(O)[nH]c3ccc(F)cc23)c1 | inactive
30 | O=C(O)CCNc1ccc(NCCC(=O)O)c2c1C(=O)c1ccccc1C2=O | inactive
31 | Cc1nc(Nc2ccc(S(=O)(=O)N3CCCCC3C)cc2)c2nnn(Cc3ccccc3)c2n1 (centres undefined) | inactive
32 | CC(=O)Nc1ccc(Nc2c3c4c(cccc4n(C)c2=O)C(=O)c2ccccc2-3)cc1 | inactive
33 | COc1cccc(NC(=O)/C(C#N)=C/c2ccc(-c3ccc(C)cc3)o2)c1 | inactive
34 | COC(=O)CN1C(=S)N(c2ccc(OC)cc2)C(=O)/C1=C/c1ccc(N2CCOCC2)cc1 | inactive
35 | O=C(NCc1cccc(F)c1)c1cccc2c1C(=O)c1ccc(N3CCC(Cc4ccccc4)CC3)cc1S2(=O)=O | inactive
36 | ClCc1nc2ccccc2n1Cc1ccccc1 | inactive
37 | O=[N+]([O-])c1cc(Cl)cc(/C=N/n2cnnc2)c1O | inactive
38 | COc1ccc(OC)c(/C=C(\C#N)c2nc(-c3ccc(F)cc3)cs2)c1 | inactive
39 | CC1CC(C)CN(C(=O)c2ccc3c(c2NCCO)C(=O)c2ccccc2C3=O)C1 (centres undefined) | inactive
